This note sets out measurements from PubChem BioAssay.

Calls of active or inactive are those of the source.

Test [1] relates to Human papillomavirus type 1a protein E7 (residues 44-93). The test can be described thus: small molecules binding HPV E7 44-93 – biochemical, small-molecule microarray, residues 44-93, 635 nm fluorescence, primary screen (AID 1108).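 Also: E7 fragment applied at 1 µg/mL in TBST for 1 h at 4 C; score combines spot fluorescence with its signal to noise ratio.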 The settings on record: fluorescence 635 nm, higher = more signal.
A short description of test [2]: hepatitis C replication reporter changes, two-sided – Huh7 cells, luciferase reporter, HCV replication inhibitor project, primary screen (AID 1109).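 Also: huh7 hepatoma cells harbouring a luciferase neomycin HCV replicon reporter; luciferase luminescence as measure of HCV replicon replication; test concentration not given here.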 The settings on record: Huh7 HCV replicon luciferase reporter, 48 h; higher = more signal.
For test [3], the target named is Left-right determination factor 2 (Homo sapiens) (UniProt O00292). Nature of the test: small molecules binding LEFTY2 protein – biochemical, small-molecule microarray, 635 nm fluorescence scan, primary screen (AID 1110). The settings on record: higher = more signal.
Sequence of Left-right determination factor 2 (Homo sapiens) (O00292 whole entry, looked up): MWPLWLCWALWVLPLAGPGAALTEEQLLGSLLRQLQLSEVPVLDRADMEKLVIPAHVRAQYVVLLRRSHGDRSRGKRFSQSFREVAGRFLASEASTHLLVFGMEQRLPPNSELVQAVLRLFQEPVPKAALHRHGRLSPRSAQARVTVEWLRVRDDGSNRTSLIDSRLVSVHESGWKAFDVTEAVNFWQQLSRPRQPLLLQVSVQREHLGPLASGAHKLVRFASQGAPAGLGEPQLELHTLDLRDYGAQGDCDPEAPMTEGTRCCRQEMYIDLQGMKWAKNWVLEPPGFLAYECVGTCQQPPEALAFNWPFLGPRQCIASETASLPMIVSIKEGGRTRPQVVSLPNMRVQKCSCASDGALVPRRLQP
Test [4] deals with Calmodulin-1 (Homo sapiens) (UniProt P0DP23). Nature of the test: small molecules binding calmodulin-1 with EGTA – biochemical, small-molecule microarray, Cy5-labelled CALM1, profiling panel (AID 1111).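 Also: labelled calmodulin applied in Tris saline Tween buffer holding calcium plus EGTA and DTT.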 The settings on record: Cy5-CALM1 binding fluorescence, higher = more signal.
The target is the same in test [5]. The test can be described thus: small molecules binding Ca-loaded calmodulin-1 – biochemical, small-molecule microarray, Cy5-labelled CALM1, plus calcium, artefact control for SMM control-protein annotation, profiling panel (AID 1112).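 Also: score merges spot fluorescence with signal to noise from triplicate slides.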 The settings on record: Cy5-CALM1 binding fluorescence, higher = more signal.
Test [6] in a line: probe aWnt5a binding to arrayed compounds – biochemical, biotinylated probe, 635/667 nm fluorescence, primary screen (AID 1113).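 Also: score merges 667 nm fluorescence intensity with signal-to-noise per printed feature.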 The settings on record: small-molecule microarray, higher = more signal.
Test [7] is described as follows: probe aShh binding to arrayed compounds – biochemical, biotinylated probe, 635/667 nm fluorescence, primary screen (AID 1114).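 Also: probe is biotin-labelled aShh protein from a stem cell growth factor screen; measures binding of labelled protein to compounds printed on the slide; score merges feature fluorescence at 667 nm with signal-to-noise.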 The settings on record: small-molecule microarray, higher = more signal.
Test [8] is described as follows: probe aNog binding to arrayed compounds – biochemical, biotinylated probe, 635/667 nm fluorescence, primary screen (AID 1115).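 Also: probe is biotinylated aNog protein used at 0.15 µg/mL for 1 h at 4 C; z-score combines 667 nm fluorescence of each spot with its signal to noise.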 The settings on record: small-molecule microarray, higher = more signal.
Test [9] addresses Torsin-1A-interacting protein 1 (Homo sapiens) (UniProt Q5JTV8). Nature of the test: compound microarray binding of lysate hLAP1 – cell lysate, small-molecule microarray, COS7 lysate, 635/667 nm fluorescence, primary screen (AID 1116). The settings on record: 635 nm fluorescence, higher = more signal.
Test [10] concerns the target Alpha-bungarotoxin (Bungarus multicinctus) (UniProt P60615). Nature of the test: compounds binding labelled alpha-BTX control protein – biochemical, small-molecule microarray, Alexa647 label, 635/667 nm fluorescence, artefact control for SMM control protein annotation, profiling panel (AID 1117). The settings on record: alpha-BTX-A647 binding fluorescence, higher = more signal.

Test [11] deals with Albumin (Bos taurus) (UniProt P02769). Nature of the test: compounds binding labelled BSA control protein – biochemical, small-molecule microarray, Alexa647 label, 635/667 nm fluorescence, artefact control for SMM control protein annotation, profiling panel (AID 1118).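 Also: score merges 667 nm emission intensity and signal-to-noise per printed compound spot.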 The settings on record: BSA-A647 binding, fluorescence 635 nm, higher = more signal.
Sequence of Albumin (Bos taurus) (P02769 whole entry, looked up): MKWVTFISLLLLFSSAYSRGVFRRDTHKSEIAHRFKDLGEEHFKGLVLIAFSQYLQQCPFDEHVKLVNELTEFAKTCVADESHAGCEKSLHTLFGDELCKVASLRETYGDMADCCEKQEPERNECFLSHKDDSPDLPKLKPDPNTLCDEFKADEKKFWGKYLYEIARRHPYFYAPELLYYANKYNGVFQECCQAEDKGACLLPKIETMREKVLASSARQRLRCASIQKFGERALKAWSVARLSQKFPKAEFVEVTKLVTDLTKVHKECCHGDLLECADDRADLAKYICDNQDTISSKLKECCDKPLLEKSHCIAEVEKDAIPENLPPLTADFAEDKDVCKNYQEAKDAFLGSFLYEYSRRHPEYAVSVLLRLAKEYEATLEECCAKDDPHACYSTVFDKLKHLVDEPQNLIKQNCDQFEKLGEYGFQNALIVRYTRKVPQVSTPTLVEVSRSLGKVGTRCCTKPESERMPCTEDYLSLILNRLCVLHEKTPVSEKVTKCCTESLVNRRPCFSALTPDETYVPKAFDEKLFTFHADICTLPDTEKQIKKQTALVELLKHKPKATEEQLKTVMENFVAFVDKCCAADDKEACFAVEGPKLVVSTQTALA
Test [12] is described as follows: probe aXIP binding to arrayed compounds – biochemical, NeuroSMM set, 635/667 nm fluorescence, primary screen (AID 1119).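 Also: probe is the protein aXip251-270 applied at 1 µg/mL to compound-printed slides; binding of probe to printed compounds measured as 667 nm fluorescence plus signal to noise.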 The settings on record: small-molecule microarray, higher = more signal, called active from +8 up or from −8 down.
Test [13] in a line: probe aNOTCH3 binding on compound microarray – biochemical, small-molecule microarray, 635/667 nm fluorescence, primary screen (AID 1120).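 Also: probe is a biotin-tagged antibody raised against NOTCH3 rather than NOTCH3 protein; score merges spot fluorescence near 667 nm with spot signal to noise.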 The settings on record: higher = more signal.
Test [14] in a line: probe aNOTCH2 binding on compound microarray – biochemical, small-molecule microarray, 635/667 nm fluorescence, primary screen (AID 1121).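 Also: score merges feature fluorescence read at 667 nm with its signal to noise.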 The settings on record: higher = more signal.
For test [15], the target named is Carbonic anhydrase 2 (Homo sapiens) (UniProt P00918). Nature of the test: compounds binding carbonic anhydrase 2 – biochemical, small-molecule microarray, Alexa647-labelled CAII, profiling panel (AID 1122). The settings on record: CAII-A647 binding fluorescence, higher = more signal.
Test [16] can be described thus: COS7 lysate on small-molecule microarray, probe aHis, 635 nm (AID 1123).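 Also: z-score combines 667nm fluorescence intensity with signal-to-noise per printed compound spot.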 The settings on record: COS7 cell lysate, fluorescence, higher = more signal.
Test [17] is described as follows: probe aLAP1 signal on lysate-treated microarray – cell lysate, small-molecule microarray, COS7 lysate, primary screen (AID 1124).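 Also: lysate comes from COS7 cells expressing LAP1 and is applied at 0.3 µg/mL; score merges spot fluorescence near 667 nm with signal-to-noise over triplicate slides.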 The settings on record: probe aLAP1, fluorescence, higher = more signal.
In test [18] the test system is Sam68 (KHDRBS1). The test can be described thus: compounds binding KHDRBS1 protein – biochemical, small-molecule microarray, 635 nm fluorescence, primary screen (AID 1125).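 Also: score merges 667 nm channel intensity with signal to noise over triplicate slides.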 The settings on record: higher = more signal.
The subject of test [19] is Chordin-like protein 2 (CHRDL2). Nature of the test: compounds binding chordin-like 2 – biochemical, small-molecule microarray, 635 nm fluorescence, primary screen (AID 1126).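 Also: printed compound slides probed with Chrdl2 protein at 4 µg/mL for 1 h at 4 C; score merges 667 nm emission intensity with signal to noise over three replicate slides.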 The settings on record: fluorescence 635 nm, higher = more signal.
In test [20] the target is Concanavalin-A (Canavalia ensiformis) (UniProt P02866). Nature of the test: compounds binding concanavalin A lectin – biochemical, small-molecule microarray, Alexa647 label, 635 nm, artefact control for SMM control protein annotation, primary screen (AID 1127).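 Also: z combines 667 nm emission intensity with signal-to-noise across three replicate slides.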 The settings on record: ConA-A647 binding fluorescence, higher = more signal.
Sequence of Concanavalin-A (Canavalia ensiformis) (P02866 whole entry, looked up): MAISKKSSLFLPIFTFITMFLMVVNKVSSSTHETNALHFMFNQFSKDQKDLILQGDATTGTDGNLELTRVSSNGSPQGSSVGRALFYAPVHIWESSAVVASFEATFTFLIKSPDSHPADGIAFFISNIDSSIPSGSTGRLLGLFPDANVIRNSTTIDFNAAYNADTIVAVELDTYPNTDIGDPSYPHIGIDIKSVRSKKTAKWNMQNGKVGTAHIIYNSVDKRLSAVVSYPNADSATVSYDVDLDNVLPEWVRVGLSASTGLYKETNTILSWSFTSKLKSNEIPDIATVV

Sequence of Alpha-bungarotoxin (Bungarus multicinctus) (P60615 whole entry, looked up): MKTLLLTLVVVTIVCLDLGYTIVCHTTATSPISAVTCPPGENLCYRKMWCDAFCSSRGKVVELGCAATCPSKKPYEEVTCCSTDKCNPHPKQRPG
Sequence of Torsin-1A-interacting protein 1 (Homo sapiens) (Q5JTV8 whole entry, looked up): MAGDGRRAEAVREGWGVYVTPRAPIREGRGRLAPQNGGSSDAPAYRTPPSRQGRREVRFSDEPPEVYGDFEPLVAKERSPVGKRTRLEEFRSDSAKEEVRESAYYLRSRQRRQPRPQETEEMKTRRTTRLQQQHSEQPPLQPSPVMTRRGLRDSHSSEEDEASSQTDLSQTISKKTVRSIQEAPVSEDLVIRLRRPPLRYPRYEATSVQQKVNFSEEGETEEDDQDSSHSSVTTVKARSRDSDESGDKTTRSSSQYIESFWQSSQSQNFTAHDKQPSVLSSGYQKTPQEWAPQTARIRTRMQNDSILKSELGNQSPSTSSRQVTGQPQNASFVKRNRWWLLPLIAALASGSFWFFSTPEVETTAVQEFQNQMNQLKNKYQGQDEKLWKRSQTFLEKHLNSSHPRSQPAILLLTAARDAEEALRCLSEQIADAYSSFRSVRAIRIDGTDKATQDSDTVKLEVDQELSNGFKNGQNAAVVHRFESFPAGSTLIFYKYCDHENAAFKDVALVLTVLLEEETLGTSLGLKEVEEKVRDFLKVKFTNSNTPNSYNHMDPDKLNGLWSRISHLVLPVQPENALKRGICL

On to `O=C1O[C@@H](c2ccccc2)[C@@H](c2ccccc2)N2[C@@H](c3ccc(O)cc3)[C@]3(C(=O)Nc4ccc(C#CC5(O)CCCCCC5)cc43)[C@@H](C(=O)N3CCN(c4ncccn4)CC3)[C@H]12`, for which the composite z-score in [1] was 1.4; in test [3] it was 0.114; in test [4], 1.03; in test [5] it was 0.137; in [6], -0.0721; in test [7] it was 0.255. In addition, the composite z-score is 0.146 in test [8]; 1.18 in test [9]; 1.21 in test [10]; 0.77 in test [11]; -0.0558 in [13]; -0.123 in [14]. Moreover, the composite z-score in [15] is 0.604; in test [16] it was 1.87; in [17] it was 0.333; in [18] it was 1.31; in test [19] it was -0.106; in [20], 1.13. Further, in test [2], the z-score was -0.843. In test [12], the composite Z-score is 0.95 (inactive).
As to `C[C@H]1NC(=O)C([C@@H](C)OCc2ccccc2)NC(=O)[C@@]23C(=O)N[C@@H](Cc4ccccc4)C2[C@H](C)[C@@]2(C)O[C@H]2C3/C=C/CC/C=C/CNC1=O` (stereo not given in full), the composite z-score in test [1] was -0.165; in test [3] it was 0.416; in test [4] it was -0.377; in [5], -0.377; in [6] it was 0.0919; in [7], 0.0815. Further, the composite z-score in test [8] was -0.37; in test [9] it was 0.26; in [10], 0.421; in [11] it was 0.506; in [13] it was -0.0647; in [14], -0.0131. The composite z-score is 0.665 in test [15]; -0.308 in test [16]; 0.03 in test [17]; -0.389 in test [18]; 0.634 in test [19]; -1.38 in [20]. Besides, the z-score in [2] is -0.631. In addition, the composite Z-score in test [12] was -0.169 (inactive).
For `CCOC(=O)C1=CCC(c2cccc(Cl)c2)O1` (stereo not given), the composite z-score is 0.377 in test [1]; 0.005 in test [3]; -0.314 in test [4]; -0.571 in test [5]; -0.0492 in test [6]; 0.0796 in [7]. Besides, the composite z-score is 0.59 in test [8]; 0.291 in test [9]; -0.383 in test [10]; 0.581 in [11]; 0.0357 in [13]; -0.0651 in test [14]. In addition, the composite z-score in test [15] was 0.181; in test [16], 0.389; in [17], -0.064; in test [18], 0.609; in test [19] it was -0.384; in test [20], 0.16. The same compound displayed a z-score in test [2] of -1.74. In addition, the composite Z-score in test [12] was -0.214 (inactive).
Turning to `COC(=O)[C@@]1(Cc2ccccc2)[C@H]2c3cc(C(=O)N4CCCC4)n(Cc4ccc(OC(F)(F)F)cc4)c3C[C@H]2CN1C(=O)c1ccccc1`, the composite z-score in [1] is 1.41; in test [3], -0.782; in [4], 2.31; in test [5] it was 1.41; in test [6], 0.583; in [7], 1.12. In addition, the composite z-score was found to be 1.69 in [8]; 0.867 in test [9]; 1.35 in [10]; 0.963 in test [11]; 0.772 in test [13]; 0.509 in test [14]. The composite z-score was 0.461 in test [15]; 2.44 in [16]; 0.498 in [17]; 1.31 in test [18]; -0.488 in test [19]; 1.16 in test [20]. In test [2], this compound showed a z-score of -1.95. Also, the composite Z-score in test [12] is -0.56 (inactive).
Regarding `COc1ccc([Si](C)(C)[C@@H]2[C@@H](CC(=O)N(CCO)Cc3ccccc3)O[C@]3(C(=O)N(Cc4ccc(N5CCOC5=O)cc4)c4ccccc43)[C@H]2C)cc1`, the composite z-score in test [1] is 0.542; in test [3], 0.491; in test [4], 0.515; in test [5], 0.385; in test [6], -0.0337; in test [7], 0.321. The composite z-score in test [8] is 0.264; in test [9] it was 1.02; in test [10] it was 0.989; in test [11], -0.697; in test [13], -0.063; in test [14] it was -0.175. The composite z-score in [15] was 0.469; in test [16] it was 1.35; in [17], -0.211; in [18] it was 0.951; in [19], 0.697; in [20] it was 1.08. Also, in test [2], the z-score was -4.45. Also, the composite Z-score in test [12] is 0.516 (inactive).
As to `CN(C)CCCCNC(=O)[C@H]1C[C@H]2C(=O)N[C@@H](CCCC[N+](C)(C)C)C(=O)N2[C@H]1c1cccc(OCCO)c1`, the composite z-score in [1] was 1.37; in test [3], 0.206; in test [4], 0.285; in test [5], -0.166; in [6], -0.0792; in test [7], 0.13. Moreover, the composite z-score in test [8] was 0.0286; in [9], 0.116; in test [10], 0.112; in [11] it was -0.355; in test [13] it was -0.0774; in [14] it was -0.112. The composite z-score came out at 0.798 in [15]; 0.726 in [16]; 0.448 in [17]; 1.15 in [18]; 1.23 in test [19]; 1 in [20]. The compound further registered a z-score in test [2] of -0.156. The composite Z-score in test [12] is 2.15 (inactive).
